# In PubChem BioAssay AID1117361 (Southern Research Institute, 2015):
# About 900 (25%) of roughly 3,600 compounds were called active. No rule for the calls is given here. A selection follows. Measured potencies and affinities stand elsewhere.
# Target: Protein Tat (Human immunodeficiency virus type 1 group M subtype B (isolate HXB2)) (UniProt P04608)
# Assay: HIV-1 Tat–TAR interaction blockers – biochemical, fluorescence polarization, FAM-labeled TAR RNA, counter-screen for Vif-APOBEC3G degradation inhibitor project, dose response (AID 1117361)
# Settings: Tat-TAR RNA binding; series mostly up to 100 µM
row,Structure (SMILES),outcome
1,CCN(CC)c1ccc(NC(=O)c2ccc(Br)o2)cc1,inactive
2,COc1ccc(NC(=O)c2ccc(S(=O)(=O)N3CCOCC3)o2)cc1,inactive
3,O=C(O)Cn1c(=O)c2c(c3ccccc31)CCC2,inactive
4,CS(=O)(=O)N1CCN(c2ccccc2NC(=O)CSc2ccc(Cl)cc2)CC1,inactive
5,Cn1cccc1Cc1nnc(SCC(N)=O)n1CCc1ccccc1,inactive
6,CC[C@H](C)[C@H](NC(N)=O)C(=O)NCCc1ccc(OC)cc1,inactive
7,Cc1c(C)n(CC(O)CN2CCCCCC2)c2ccccc12 (centres undefined),inactive
8,Cc1ccc(-n2c(SCC(=O)NCc3ccco3)nc3c([nH]c4ccccc43)c2=O)cc1,inactive
9,CC1CCc2c(sc3ncn4c(SCC(=O)NCc5ccco5)nnc4c23)C1 (centres undefined),inactive
10,CCn1c(Cc2c(C)[nH]c3ccccc23)n[nH]c1=S,inactive
11,COc1ccc(-c2noc(Cc3cccs3)n2)cc1,inactive
12,O=C(/C=C/c1ccc(O)c(O)c1)c1ccc(S(=O)(=O)N2CCCCCC2)cc1,inactive
13,CCCNS(=O)(=O)c1ccc(NC(=O)c2ccccn2)cc1,inactive
14,CC(C)(C)c1ccc(C(=O)Oc2ccc3c(c2)OCC3=O)cc1,inactive
15,O=C1/C(=C\c2ccco2)CCC/C1=C\c1ccco1,inactive
16,C=CCNC(=S)NNC(=O)c1ccccc1,inactive
17,COc1ccc(N/N=C(\C#N)C(=N)SCc2ccccc2)cc1,inactive
18,CC1(C)Cc2cccc(OCC(O)CN3CCN(c4ccccn4)CC3)c2O1 (centres undefined),inactive
19,O=C1CNC(=O)/C1=C/c1ccc(Br)cc1,inactive
20,CC1CC(C)CN(C(=O)COC(=O)CNS(=O)(=O)/C=C/c2ccccc2)C1 (centres undefined),inactive
21,CCS(=O)(=O)N1CCN(C(=O)c2cccc3ccccc23)CC1,inactive
22,CN(C)CCCNC(NC(=O)c1cccs1)C(Cl)(Cl)Cl (centres undefined),inactive

row,Structure (SMILES),outcome
1,Cc1nc2c3ccccc3n(CC(=O)c3ccc(F)cc3)c(=O)n2n1,inactive
2,O=C(NC(=S)N1CCN(c2c(Cl)cccc2[N+](=O)[O-])CC1)c1cccs1,inactive
3,COc1cc2c(cc1NC(=O)CC1SC(N3CCCC3)=NC1=O)oc1ccccc12 (centres undefined),inactive
4,COc1ccc(N2CCN(C(=O)c3ccc(C)c(Cl)c3)CC2)cc1,inactive
5,O=S(=O)(c1ccc2nc(-c3ccco3)c(-c3ccco3)nc2c1)N1CCOCC1,inactive
6,COc1ccc2nc(N3CCN(C(=O)c4ccc5ncsc5c4)CC3)sc2c1,inactive
7,COc1ccc(C(=O)Nc2cccc(C(=O)N3CCN(C)CC3)c2)cc1,inactive
8,O=S(=O)(c1ccc(F)cc1)N(CCO)CC(O)Cn1c2ccccc2c2ccccc21 (centres undefined),inactive
9,Cc1c(C(=O)N2CCN(c3ccc(F)cc3)CC2)sc2nc(-c3ccccc3)cn12,inactive
10,CCS(=O)(=O)n1nc(-c2ccc(Cl)cc2)nc1SC,inactive
11,Cn1c(C(=O)NCCN2CCOCC2)cc2c(=O)n(C)c3ccccc3c21,inactive
12,COc1ccc(CNC(=O)Cn2nc(C(F)(F)F)c3c2CCC3)cc1,inactive
13,Cc1sc(NC(=O)c2ccccc2)c(C(=O)NCCN(C)C)c1C,inactive
14,NC(=O)C1CCN(C2=C(Cl)C(=O)c3ccccc3C2=O)CC1,inactive
15,CC1COCC(C)N1C1=C(Cl)C(=O)c2ccccc2C1=O (centres undefined),inactive
16,CCc1cc2c(=O)n(-c3ccc(C)cc3)cnc2s1,inactive
17,COc1ccc(CCNS(=O)(=O)c2ccc3c(c2)CCN3C(=O)CCC(=O)O)cc1OC,inactive
18,COc1ccc(C2C(C(=O)NCCN(C)C)c3ccccc3C(=O)N2C)cc1OC (centres undefined),inactive
19,CCCCN(CCCC)S(=O)(=O)c1ccc(NC(=O)c2cccs2)cc1,inactive
20,[O-][n+]1onc2c1CCc1c-2nc(-c2ccccc2)n1OCc1ccccc1,inactive
21,CCN(CCCNC(=O)C1CCCN(S(=O)(=O)CC)C1)c1cccc(C)c1 (centres undefined),inactive
22,O=C(c1ccc2c(c1)OCCO2)C1CCN(C(=O)c2ccc(F)cc2)CC1,inactive

row,Structure (SMILES),outcome
1,CCc1ccccc1NC(=S)N(Cc1ccc(OC)cc1)CC1CCC(C(=O)O)CC1 (centres undefined),inactive
2,CCn1cc(C(=O)NCc2ccc3c(c2)OCO3)c2cc(OC)c(OC)cc2c1=O,inactive
3,Cc1ccc(C(=O)C2C(c3cccs3)NC(=O)NC2(O)C(F)(F)F)cc1 (centres undefined),inactive
4,CCOC(=O)C1=C(CN2CCN(c3ccc(F)cc3)CC2)NC(=O)NC1c1cccs1 (centres undefined),inactive
5,Cn1cccc1C(=O)NC(=O)COC(=O)CC12CC3CC(CC(Br)(C3)C1)C2,inactive
6,CC1=C(C(=O)OCC(Cl)(Cl)Cl)N2C(=O)C(NC(=O)Cc3ccccc3)C2SC1 (centres undefined),inactive
7,O=C(Cc1ccccc1)Nc1scc(-c2ccccc2)c1C(=O)N1CCOCC1,inactive
8,CC(=O)[C@@]1(O)CC[C@H]2[C@@H]3CCC4=CC(=O)CC[C@]4(C)[C@H]3CC[C@@]21C,inactive
9,Cc1sc(-c2ccncc2)nc1OC(=O)c1ccccc1,inactive
10,COc1ccc(S(=O)(=O)NC2CC(C)(C)NC(C)(C)C2)c(C)c1C,inactive
11,Cc1sc2nc(C)n(/N=C/c3ccccc3O)c(=O)c2c1C,inactive
12,C=CCNC(=O)c1cc(=O)c2ccccc2o1,inactive
13,Cc1nn(-c2ccc(Cl)cc2)c2[nH]c(=O)c(CNCc3ccc4c(c3)OCO4)cc12,inactive
14,O=c1oc(/C=C/c2ccccc2)nc2sc3c(c12)CCC3,inactive
15,O=[N+]([O-])c1cc(C(F)(F)F)ccc1N1CCN(S(=O)(=O)c2ccc3ccccc3c2)CC1,inactive
16,COC(=O)C1=C(Nc2ccc(OC)cc2)C=C(C)C(C(=O)OC)C1c1ccc(C)cc1 (centres undefined),inactive
17,CC1(C)CC(NS(=O)(=O)c2ccccc2)CC(C)(C)N1,inactive
18,CC1(C)C2CCC1(C)C(NC1=NCCC1)C2 (centres undefined),inactive
19,CC(=NCc1ccc2c(c1)OCO2)C1=C(O)c2ccccc2C1=O,inactive
20,CCCN(CCC)C(=O)c1cc(-c2ccc3c(c2)OCO3)nc2ccccc12,inactive
21,CC(OC(=O)CC1CCCC1)C(=O)Nc1ccc(Cl)cn1 (centres undefined),inactive
22,Nn1c(SCC(=O)NC2CCCc3ccccc32)nnc1-c1cccs1 (centres undefined),inactive

row,Structure (SMILES),outcome
1,COc1ccccc1CNS(=O)(=O)c1cccc(S(=O)(=O)N2CCOCC2)c1,inactive
2,COC(=O)C1C2CCC(C2)C1C(=O)OCC(=O)c1ccc(C)cc1 (centres undefined),inactive
3,CC(C)CC(=O)N(c1ccc(F)cc1)C1C=CS(=O)(=O)C1 (centres undefined),inactive
4,O=C(CCl)N1N=C(c2ccco2)CC1c1ccco1 (centres undefined),inactive
5,Cc1cc(C)cc(NC(=S)NC(=O)CCN2C(=O)c3ccccc3C2=O)c1,inactive
6,CCCCOc1cccc(C(=O)NC(=S)Nc2ccc(Cl)c(C(=O)O)c2)c1,inactive
7,COC(=O)c1ccc(C)c(NS(=O)(=O)c2ccc(NC(C)=O)cc2)c1,inactive
8,CC(=O)Nc1ccc(S(=O)(=O)Nc2cccc(-c3nc4ccccc4o3)c2)cc1,inactive
9,CCc1ccc(-c2cc(C(=O)Nc3ccc(S(=O)(=O)NC(C)=O)cc3)c3ccccc3n2)cc1,inactive
10,COc1ccc(N2CCN(c3nc4ccccc4nc3NS(=O)(=O)c3ccccc3)CC2)cc1,inactive
11,COc1ccc(NCc2nnc(SCC(=O)N3CCCc4ccccc43)o2)cc1,inactive
12,O=c1oc(-c2cccnc2)nc2ccccc12,inactive
13,CC(C)(C)c1ccc(NC(=S)NCc2cccnc2)cc1,inactive
14,FC(F)Oc1ccccc1NC(=S)Nc1cccnc1,inactive
15,COc1ccc(N2C(=O)C3CCCN3C2c2ccc(C)cc2)cc1 (centres undefined),inactive
16,CS(=O)(=O)N1CCC(C(=O)NCCc2ccccc2)CC1,inactive
17,Cn1c(CNC(=O)C2CCCCC2)cc2cc(Cl)ccc21,inactive
18,CC(CN1CCN(C)CC1)OC(=O)c1ccccc1Cl (centres undefined),inactive
19,COc1ccc(C)cc1NC(=O)c1[nH]c(C)c(C(C)=O)c1C,inactive
20,COc1ccccc1N1CCN(C(=O)C(F)F)CC1,inactive
21,O=C(NCc1ccc(N2CCCC2=O)cc1)NC1CCCCC1,inactive
22,Cc1ccc2nc(C3CCN(CC(=O)Nc4ccc5c(c4)OCCO5)CC3)[nH]c2c1,inactive

row,Structure (SMILES),outcome
1,O=C1NC2(CCCCC2)NN1c1ccccc1,inactive
2,Cc1cc(C)c2c(c1)[C@@H]1C=CC[C@@H]1[C@H](c1ccc(S(=O)(=O)N3CCOCC3)cc1)N2,inactive
3,O=C(O)c1ccc2c(c1)C(c1ccccc1)OC2=O (centres undefined),inactive
4,CCC(C)NS(=O)(=O)c1ccc(S(=O)(=O)N(CC(=O)Nc2ccccc2)CC2CCCO2)cc1 (centres undefined),inactive
5,COc1ccccc1S(=O)(=O)Cc1ccc(C(=O)N2CCN(c3ccccn3)CC2)o1,inactive
6,CCN1CCN(CCCNC(=O)c2ccc3c(c2)NC(=O)c2ccccc2S3)CC1,inactive
7,CC1(C)CC(=O)C2=C(C1)N(Cc1ccc(F)cc1)C(=O)C2(NC(=O)c1cccnc1)C(F)(F)F (centres undefined),inactive
8,CC(=O)Nn1cc2c(=O)n(C)c(=O)n(C)c2c1,inactive
9,CCN(CC)CCN1C(=O)c2ccccc2NC1c1ccc(N(C)C)cc1 (centres undefined),inactive
10,COc1cc(NC(=O)c2cc3nc(C)cc(C)n3n2)c(OC)cc1Cl,inactive
11,Cc1ccc2c(c1)c(CC(=O)Nc1ccc(C)c(F)c1)c(C(=O)O)n2C,inactive
12,Nc1ccc(-c2nc3cc(N)ccc3n2CCO)cc1,inactive
13,COc1ccc(S(=O)(=O)NCc2ccccn2)c(Cl)c1Cl,inactive
14,CCN(CC)CCNC(=O)CCn1c(=S)[nH]c2cc3c(cc2c1=O)OCO3,inactive
15,C=CCn1cc(-c2ccccc2)cc(C#N)c1=O,inactive
16,Cc1ccc(CSc2nc3c(c(N(C)C)n2)CCCC3)cc1,inactive
17,CCN(CC)CCCNC(=O)CSc1nc(-c2cccs2)cc(C(F)(F)F)n1,inactive
18,COC(=O)/C=c1\sc2n(c1=O)C(C)=CC(C)(C)N=2,inactive
19,CCOC(=O)CCC(=O)N1CCOCCN(C(=O)CCC(=O)OCC)CCOCC1,inactive
20,Cc1ccc(N=Cc2nc(-c3ccc(C)cc3)oc2O)cc1,inactive
21,CC(C)(C)NC(=O)CSc1nnc(-c2ccccn2)n1Cc1ccccc1,inactive
